Efflux pump inh: antifungal efflux pump inhibition, Nile Red retention. S. cerevisiae Candida pump triplex. inhibition, % at 10 µM. hit rate 0.44% among 330,000. AID 485275;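 active means plate passing quality check with inhibition over a set limit, or well fluorescence over plate mean plus 4 SD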;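 further: Nile Red retained in pooled yeast measured as flow cytometry median fluorescence; 0% = buffer negative control and 100% = Enniatin B positive control; higher means more Nile Red kept so more efflux inhibition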
LAP4 TOR yeast: alters LAP4-GFP fluorescence in TOR pathway yeast screen; S. cerevisiae LAP4-GFP multiplex, flow cytometry GFP, 3 h; median GFP as percent of DMSO wells; GFP response vs DMSO, % at 10 µM; hit rate 0.34% among 320,000; AID 2023;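 active means GFP response vs DMSO above a set limit, about the screen mean plus 3 SD, cut at about 150% in these data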
CIT2-GFP yeast: modulators of TOR pathway CIT2-GFP in S. cerevisiae | hit rate 0.065% among 320,000 | GFP response vs DMSO, % at 10 µM | S. cerevisiae CIT2-GFP strain, flow cytometry, 3 h; 100 means same as DMSO wells;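 active means GFP response relative to DMSO above a set limit, near the screen mean plus 3 SD, cut at about 150% in these data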;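 further: ratio of well median GFP fluorescence to mean of DMSO wells on the plate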
MEP2 TOR yeast: yeast TOR pathway MEP2-GFP modulation | S. cerevisiae MEP2-GFP strain, flow cytometry GFP, 3 h; 100% = DMSO control level | GFP response vs DMSO, % at 10 µM | AID 2016 | hit rate 0.51% among 330,000;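 active means GFP response versus DMSO above a set limit, roughly screen mean plus 3 SD, cut at about 180% in these data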;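 further: median GFP fluorescence of the barcode-gated MEP2-GFP cells per well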
AGP1 TOR yeast: yeast TOR pathway AGP1-GFP modulation | GFP response vs DMSO, % at 10 µM | hit rate 0.02% among 320,000 | AID 2066 | S. cerevisiae AGP1-GFP multiplex flow cytometry, 3 h; GFP as percent of DMSO wells;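 active means GFP response relative to DMSO above a set limit, near screen average plus 3 SD, cut at about 150% in these data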;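 further: median GFP channel fluorescence of the gated AGP1 strain per well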
RPL19A-GFP yeast: alters RPL19A-GFP fluorescence in TOR pathway yeast screen; S. cerevisiae RPL19A-GFP strain, flow cytometry, 3 h; stronger effect = lower value; percent response vs DMSO, % at 10 µM; hit rate 0.3% among 330,000; AID 2025;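 active means percent response vs DMSO below 50%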;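 further: median channel GFP fluorescence of the barcoded RPL19A-GFP strain; ratio of sample median GFP to plate DMSO average so 100% = DMSO; lower means less RPL19A-GFP as with rapamycin TOR inhibition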
LAP4 cherry2: yeast LAP4-GFP modulation, second cherry pick; hit rate 20% among 590; AID 2621; GFP response vs DMSO, % at 10 µM; shares compounds with LAP4 TOR yeast; S. cerevisiae LAP4-GFP strain, flow cytometry GFP, 3 h;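 active means GFP signal as percent of the solvent control above about 150%, meaning raised reporter expression, limit read from the data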;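 further: ratio of well median GFP fluorescence to plate DMSO mean so 100% = DMSO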
MEP2 cherry2: yeast MEP2-GFP modulation, second cherry pick; hit rate 10% among 590; shares compounds with LAP4 TOR yeast; GFP response vs DMSO, % at 10 µM; S. cerevisiae MEP2-GFP strain, flow cytometry GFP, 3 h;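 active means GFP signal above 150% of the solvent control wells, that is a rise of more than half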;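 further: median channel GFP fluorescence of all gated yeast cells per well; ratio of median GFP to plate DMSO average so 100% = DMSO level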
RPL19A-GFP pick2: yeast RPL19A-GFP TOR reporter modulation, second cherry pick; shares compounds with LAP4 TOR yeast; S. cerevisiae RPL19A-GFP strain, flow cytometry GFP, 3 h; stronger effect = lower value; 100% means same as DMSO wells; GFP response vs DMSO, % at 10 µM; hit rate 3% among 590; AID 2623;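 active means under 65% GFP response relative to DMSO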;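 further: median GFP channel fluorescence per well over the all cells gate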
CIT2-GFP pick2: second confirmation of modulators of TOR reporter CIT2-GFP in yeast | shares compounds with LAP4 TOR yeast | S. cerevisiae CIT2-GFP strain, flow cytometry GFP, 3 h; DMSO control wells read 100% | GFP response vs DMSO, % at 10 µM | hit rate 8% among 590;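 active means GFP response vs DMSO above about 150%, limit read from the data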;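 further: median green fluorescence per well over all gated yeast cells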
AGP1-GFP pick2: yeast AGP1-GFP TOR reporter modulation, second cherry pick | 590 tested, under 10 active | percent response vs DMSO, % at 10 µM | AID 2643 | S. cerevisiae AGP1-GFP strain, flow cytometry GFP, 3 h | shares compounds with LAP4 TOR yeast;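 active means over 150 percent of DMSO response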;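 further: median GFP channel fluorescence over all cells without mother daughter split; sample median GFP divided by mean DMSO control so 100% equals DMSO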
s288c autofluor: compound is autofluorescent in yeast s288c cells; fluorescence change (kMESF span) at 33 µM; shares compounds with LAP4 TOR yeast; 610 tested, under 10 active; S. cerevisiae s288c, 520 nm autofluorescence, flow cytometry, 3 h; stronger effect = higher value; zero means same as solvent-only cells;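 active means fluorescence span over the dose series, or activity score, above about 33, limit read from the data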
s288c autofl DR: counter-screen for autofluorescence of TOR hits in yeast s288c; shares compounds with LAP4 TOR yeast; S. cerevisiae s288c parental, compound autofluorescence, flow cytometry, 3 h; fluorescence change (span) at 33 µM; 110 tested, under 10 active; AID 488829;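 active means fluorescence change span, or the activity score built from it, above 25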
TORC1 bypass: compounds blocking wildtype yeast growth but not TORC1 bypass cells | shares compounds with LAP4 TOR yeast | S. cerevisiae BY4741 spot growth rating, 48-72 h; stronger effect = lower value | growth rating (0-3) at 30 µM | 120 tested, under 10 active | AID 504456;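 active means growth rating at most 1 for wild type yeast while the TORC1 bypass strain still grows fully, rated 3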
Active calls of the source: *; ? = inconclusive; nt = not tested or not shown. In the library only some 1.3% were active in any assay of this set; here they are far more common.

SMILES | Efflux pump inh | LAP4 TOR yeast | CIT2-GFP yeast | MEP2 TOR yeast | AGP1 TOR yeast | RPL19A-GFP yeast | LAP4 cherry2 | MEP2 cherry2 | RPL19A-GFP pick2 | CIT2-GFP pick2 | AGP1-GFP pick2 | s288c autofluor | others
CCCS(=O)(=O)c1nnnn1-c1cccc(OC)c1 | 0 | 204* | 67 | 90 | 79 | 80 | nt | nt | nt | nt | nt | 2
Cc1ccc(C(=O)O/N=C(\N)Cc2cccs2)c(Cl)c1 | 0 | 232* | 129 | 108 | 54 | 87 | nt | nt | nt | nt | nt | 0.9
CC(=O)C(Cl)C(=O)Nc1ccccc1 (stereo not given) | nt | nt | nt | nt | nt | nt | 120 | 121 | 103 | 123 | 112 | nt
CS(=O)(=O)c1nc(-c2cccs2)cc(C(F)(F)F)n1 | 0 | 186* | 84 | 162 | 124 | 88 | nt | nt | nt | nt | nt | 0.61
CCCCNc1c2c3c(cccc3n(C)c1=O)C(=O)c1ccccc1-2 | 0 | 171* | 100 | 112 | 102 | 89 | 322* | 94 | 123 | 124 | 97 | 0.2
CC(Oc1ccc(Cl)cc1)C(=O)NNC(=S)NC(=O)c1ccco1 (stereo not given) | 0 | 242* | 112 | 101 | 102 | 88 | nt | nt | nt | nt | nt | 0.91 | s288c autofl DR=0.52;TORC1 bypass=3
COc1ccc(C2OC34CCCCC3C(C#N)(C#N)C2(C#N)C(=N)O4)cc1 (stereo not given) | 0 | 93 | 80 | 139 | 32 | 63 | 94 | 96 | 100 | 106 | 96 | nt
Cc1ccccc1C(=O)N=c1c(C#N)cc2c(=O)n3cccc(C)c3nc2n1Cc1ccco1 | 0 | 106 | ? | 109 | 27 | 110 | nt | nt | nt | nt | nt | nt
C=C(C)C1CCC(C)=C1CC(C)(C)/C=N\n1cnnc1 (stereo not given) | 0 | 96 | 93 | 107 | 95 | 96 | nt | nt | nt | nt | nt | nt
CNc1nc(N)c([N+](=O)[O-])c(NCc2ccco2)n1 | nt | nt | nt | nt | nt | nt | nt | nt | nt | nt | nt | nt | s288c autofl DR=0;TORC1 bypass=3
CCN1CCN(C(c2ccc(C(F)(F)F)cc2)c2ccc3cccnc3c2O)CC1 (stereo not given) | 0 | 94 | 92 | 154 | 27 | 82 | nt | nt | nt | nt | nt | nt
CCOC(=O)c1cc(S(=O)(=O)N2CCOCC2)cn1C | 0 | 105 | 99 | 106 | 106 | 102 | nt | nt | nt | nt | nt | nt
CCn1c(=N)n(CC(=O)c2ccc(Cl)c(Cl)c2)c2ccccc21 | 0 | 102 | 98 | 118 | 95 | 101 | nt | nt | nt | nt | nt | nt
COc1ccc(NC(=O)/C(C#N)=C/c2ccc[nH]2)c(OC)c1 | 0 | 88 | 103 | 98 | 98 | 101 | nt | nt | nt | nt | nt | nt
O=Nc1c(-c2cccc([N+](=O)[O-])c2)nc2ncccn12 | 1 | 138 | 61 | 91 | 65 | 63 | 139 | 148 | 67 | 107 | 82 | nt
O=C(NCc1ccco1)C(=O)NCC1OCCN1C(=O)c1ccc(Cl)cc1 (stereo not given) | 0 | 97 | 98 | 165 | 95 | 57 | 102 | 105 | 100 | 101 | 99 | nt
O=C(NNC(=S)NC(=O)c1ccco1)c1ccc(F)cc1 | 0 | 218* | 103 | 116 | 120 | 98 | nt | nt | nt | nt | nt | 1.5
Cc1ccc(C(=O)NNC(=S)NC(=O)COc2ccccc2)cc1 | 0 | 275* | 97 | 130 | 91 | 101 | nt | nt | nt | nt | nt | -5.3 | s288c autofl DR=0.68;TORC1 bypass=3
Cc1ccc(/C=C2\SC(=S)N(NS(=O)(=O)c3ccc(C)cc3)C2=O)cc1 | 0 | 85 | 93 | 101 | 92 | 100 | nt | nt | nt | nt | nt | nt
O=C(CCN1C(=O)C2CC=C(Cl)CC2C1=O)NCc1ccco1 (stereo not given) | 0 | 95 | 98 | 100 | 99 | 104 | nt | nt | nt | nt | nt | nt
C#CCOCCOCCOCCNc1nc(N2CCN(C(=O)CCCCCCCCCCNC(=O)[C@H](CCCCN)n3cc(CCO)nn3)CC2)nc(N2CCN(C(=O)CCCCCCCCCCNC(=O)[C@H](CCCCN)n3cc(CCCC(=O)O)nn3)CC2)n1 | 0 | 134 | 80 | 87 | 84 | 90 | nt | nt | nt | nt | nt | nt
CCOC(=O)c1sc(-c2ccccc2)cc1NC(=O)c1ccc(S(=O)(=O)N(CCOC)CCOC)cc1 | 0 | 102 | 113 | 109 | 107 | 111 | nt | nt | nt | nt | nt | nt
CN(C)c1ccc(/C=C/c2ccc3ccccc3n2)cc1 | 0 | 100 | 84 | 109 | 82 | 102 | nt | nt | nt | nt | nt | nt
O=C(Nc1ccccc1)OCCCCCOC(=O)Nc1ccccc1 | 0 | 97 | 105 | 111 | 101 | 104 | nt | nt | nt | nt | nt | nt
CSc1nnc2c3cc(F)ccc3n(C)c2n1 | 0 | 87 | 79 | 102 | 67 | 64 | 99 | 98 | 57* | 96 | 61 | 0.51 | s288c autofl DR=0.22;TORC1 bypass=3
CC(C)(C)NC(=O)/C(=C\c1ccco1)NC(=O)c1ccco1 | 0 | 117 | 121 | 152 | 98 | 109 | nt | nt | nt | nt | nt | nt
CSc1cccc(NC(=S)NN(C)C)c1 | 0 | 112 | 99 | 91 | 103 | 96 | nt | nt | nt | nt | nt | nt
CCOC(=O)c1cc(-c2ccc(/C=C3/C(=O)NC(=O)C(C#N)=C3C)o2)ccc1Cl | 0 | 151* | 87 | 108 | 64 | 67 | nt | nt | nt | nt | nt | 1.2
CC(C)CC(=O)Nc1ccc2c(c1)OCO2 | 0 | 109 | 96 | 106 | 95 | 104 | nt | nt | nt | nt | nt | nt
COc1ccccc1C(=O)Nc1ccc(Br)cc1C | 0 | 188* | 83 | 102 | 107 | 82 | 104 | 105 | 98 | 96 | 96 | nt
